Activity calls are given as the source filed them.
Experiment: growth modulation of vineyard yeast isolate – strain RM11-1a, OD600, basal, 24 h, primary screen (AID 1177);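 also: cultures grown under basal conditions with no added stressor; test concentration not given here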
Details: S. cerevisiae RM11-1a growth, OD600, 24 h; higher = more signal, called active from +8 up or from −8 down

| Structure (SMILES) | z-score |
| --- | --- |
| CC(CCN1CCCCc2nc(C)c(C)cc21)=NOC[C@@H](C)[C@H](OCc1ccccc1)C(C)C | -2.61 (inactive) |
| COC(=O)CC=C[C@@H](C)[C@@H](C=NO[C@@H]1O[C@H](COC(C)=O)[C@@H](OC(C)=O)[C@H](OC(C)=O)[C@H]1OC(C)=O)OC | -0.0389 (inactive) |
| CO[C@@H]1COC(=O)[C@H](CCSC)NC(=O)CC=C[C@@H](C)COC(=O)CCC[C@H]1C | 0.0665 (inactive) |
| CCCNC(=O)OC[C@H]1O[C@H](CCON=C(C)CCC(=O)OC[C@H]2O[C@H](c3ccccc3)C=C[C@@H]2Oc2ccc(OC)cc2)C=C[C@@H]1Oc1ccc(OC)cc1 | 0.17 (inactive) |
| CCN1C(=O)[C@@H]2[C@H]3C(=CC[C@@H]2C1=O)C1(OCCCO1)[C@H]1O[C@H]1[C@H]3O | 1.15 (inactive) |
| O=C1[C@H]2[C@H]3[C@H](O)[C@H](O)CC(=NOC[C@@H](O)COCc4ccco4)[C@H]3CC[C@H]2C(=O)N1Cc1ccccc1 | -1.36 (inactive) |
| CO[C@H]1COC(=O)[C@@H](C)COC(=O)[C@H](C)NC(=O)CC=C[C@H]1C | -0.212 (inactive) |
| C[C@H]1COC(=O)[C@@H]2CCCN2C(=O)[C@@H](C)COC(=O)[C@H](Cc2ccccc2)NC1=O | -0.231 (inactive) |
| COC(=O)CC=C[C@@H](C)[C@H](OCc1cccc(-c2ccccc2)c1)C1CCCCC1 | 1.82 (inactive) |
| C=CC[C@@H]1C=C[C@H](ON=C(C)CCC(=O)OC[C@H]2O[C@H](C#Cc3ccccc3)C=C[C@@H]2Oc2ccc(C)cc2)[C@@H](CO)O1 | 1.23 (inactive) |
| CON=C[C@@H](NS(=O)(=O)c1ccc(C)cc1)[C@H](C)C=CCC(=O)OC | 0.475 (inactive) |
| CO[C@@H]1COC(=O)CC=C[C@H](C)[C@H](OC)COC(=O)[C@H](C)NC(=O)CC=C[C@H]1C | -0.363 (inactive) |
| CC(CCC(=O)OC[C@H]1O[C@H](C#Cc2ccccc2)C=C[C@@H]1Oc1ccc(C)cc1)=NO[C@H](C)c1cn([C@H](CO)Cc2ccccc2)nn1 | 1.78 (inactive) |
| CCOC(=O)[C@H](Cc1ccccc1)NC(=O)CCC1CC(OC(=O)NCc2cccc3ccccc23)CC2(CCCC(COC(=O)NCC(c3ccccc3)c3ccccc3)O2)O1 (stereo partly specified) | -0.714 (inactive) |
| CC(C)=CCCC(C)=CCON=C1C[C@@H](O)[C@@H](O)[C@@H]2[C@@H]3C(=O)N(C[C@@H]4CCCO4)C(=O)[C@@H]3CC[C@H]12 | 1.8 (inactive) |
| COC(=O)[C@H]1O[C@@H](c2c(OC)c(OC)c(C)c(OC)c2OC)[C@H](C)[C@@H](O)[C@H]1C | 0.275 (inactive) |
| COc1ccc(O[C@H]2C=C[C@@H](c3ccccc3)O[C@@H]2COC(=O)CCC(C)=NOC[C@@H](O)[C@H]2O[C@@H]3OC(C)(C)O[C@@H]3[C@H]2O)cc1 | 0.28 (inactive) |
| CCOC(=O)[C@H](CC(C)C)NC(=O)CCC1CC(OC(=O)NCCc2ccc(F)cc2)CC2(CCCC(COC(=O)NCC3CCCCC3)O2)O1 (stereo partly specified) | -0.547 (inactive) |

| Structure (SMILES) | z-score |
| --- | --- |
| CC(C)=CCCC(C)=CCON=C1C[C@@H](O)[C@@H](O)[C@@H]2[C@@H]3C(=O)N(C4CCCCC4)C(=O)[C@@H]3CC[C@@H]12 | -0.709 (inactive) |
| COC(=O)CC=C[C@@H](C)[C@@H](C=NOC[C@H]1O[C@H](c2ccccc2)C=C[C@@H]1Oc1ccc(OC)cc1)NS(=O)(=O)c1ccc(C)cc1 | 0.0674 (inactive) |
| CCc1cc2c(nc1CC)CCN(CCC(C)=NO[C@H](C)c1cn([C@@H]3COC[C@H]3O)nn1)C2 | 0.431 (inactive) |
| CCOC(=O)NN=C1C[C@@H](O)[C@@H](O)[C@@H]2[C@@H]3C(=O)N(Cc4ccc5c(c4)OCO5)C(=O)[C@@H]3CC[C@H]12 | 0.169 (inactive) |
| CO[C@H]1COC(=O)CC=C[C@H](C)[C@@H](OC)COC(=O)[C@@H](C)NC(=O)CC=C[C@@H]1C | -0.937 (inactive) |
| CO[C@@H]1COC(=O)CC=C[C@@H](C)[C@@H]2C=C[C@H](O)[C@@H](COC(=O)CC=C[C@H]1C)O2 | -0.72 (inactive) |
| CCOC(=O)[C@H](CC(C)C)NC(=O)CCC1CC(OC(=O)NCCc2ccc(F)cc2)CC2(CCCC(COC(=O)NCCc3ccccc3OC)O2)O1 (stereo partly specified) | 0.354 (inactive) |
| CCCNC(=O)OC[C@H]1O[C@H](CCON=C(C)CCN2CCCc3nc(C)c(C)cc32)C=C[C@@H]1Oc1ccc(OC)cc1 | -0.295 (inactive) |
| CCC(=O)[C@@]1(O)C(=O)N2C(=C3C(=O)OCC[C@@H]31)N(Cc1ccccc1)C(C)=C(C(=O)OC)[C@H]2c1ccccc1 | 0.273 (inactive) |
| CC(C)(C)N1C(=O)[C@H]2[C@H]3[C@H](O)C=CC(=O)[C@@H]3CC[C@H]2C1=O | 0.846 (inactive) |
| CC(CCN1CCCc2nc(C)c(C)cc21)=NO[C@@H](C)c1cc(-c2c(C)cc(C)cc2C)no1 | 0.39 (inactive) |
| C[C@H](ON=C1[C@H]2CCn3c(=O)n(-c4ccccc4)c(=O)n3[C@H]2[C@H](O)[C@@H]2O[C@H]12)c1cn([C@H](CO)Cc2ccccc2)nn1 | -1.09 (inactive) |
| CCN1C(=O)[C@H]2[C@H]3[C@H](O)[C@H](O)CC(=O)[C@H]3CC[C@H]2C1=O | -0.896 (inactive) |
| C#CCCCON=C1C[C@@H](O)[C@@H](O)[C@@H]2[C@@H]3C(=O)N(c4ccc(F)cc4F)C(=O)[C@@H]3CC[C@H]12 | -1.67 (inactive) |
| O=C(NN=C1C[C@@H](O)[C@@H](O)[C@@H]2[C@@H]3C(=O)N(C4CCCCC4)C(=O)[C@@H]3CC[C@@H]12)OCc1ccccc1 | 0.0487 (inactive) |
| CC(CCN1CCCCc2nc(C)c(C)cc21)=NOC[C@@H](O)COCc1ccco1 | 0.0681 (inactive) |
| C=CC1=C[C@H](O)[C@@H]2O[C@@H]2C12OCCCO2 | -0.838 (inactive) |
| CON=C1[C@H]2CCn3c(=O)n(-c4ccccc4)c(=O)n3[C@H]2[C@H](O)[C@@H]2O[C@H]12 | -2.21 (inactive) |
